Assay results from the supplement of paper PMC10849652.
About 7,900 targets were measured; listed, in parts, are those with a hit and a random draw of the rest. About 0.6% of all pairs of compound and target were hits.

What was measured:
Assay in all cases: log2 fold change, soluble protein after heating vs DMSO (PISA); higher = thermal stabilisation; K562 cells, 10 uM, 30 min; active = over 0.2 and 3.5 SD of the protein, either way, in both replicates (recomputed)
[1] = biological target: ZNF217 (UniProt O75362)
How it was run: (§1)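 K562 cells at 2×10^6 cells/mL were exposed to 10 μM compound for 30 min, then aliquots were heated for 3 min across 48°C-58°C, pooled, and extracted in PBS containing 0.5% NP-40 at 4°C. The supernatant after 21,000xg for 90 min was taken as soluble protein and measured by TMTpro 16plex LC-MS/MS with channel sums equalised. Thermal stability is reported relative to control samples, with values from duplicates. Fold changes are given on a log2 scale.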

[2] = biological target: ZNF239 (UniProt Q16600)
How it was run: as §1

[3] = biological target: ZNF277 (UniProt Q9NRM2)
How it was run: as §1

[4] = biological target: ZNF511 isoform 1 (UniProt Q8NB15)
How it was run: as §1

[5] = biological target: ZNF512 (UniProt Q96ME7)
How it was run: as §1

[6] = biological target: ZNF579 (UniProt Q8NAF0)
How it was run: as §1

[7] = biological target: ZNF609 (UniProt O15014)
How it was run: as §1

[8] = biological target: ZNF622 (UniProt Q969S3)
How it was run: as §1

[9] = biological target: ZRANB2 (UniProt O95218)
How it was run: as §1

[10] = biological target: ZNF580 (UniProt Q9UK33)
How it was run: as §1

Measured: log2 fold change

ZNF277, sequence (Q9NRM2 whole entry, looked up): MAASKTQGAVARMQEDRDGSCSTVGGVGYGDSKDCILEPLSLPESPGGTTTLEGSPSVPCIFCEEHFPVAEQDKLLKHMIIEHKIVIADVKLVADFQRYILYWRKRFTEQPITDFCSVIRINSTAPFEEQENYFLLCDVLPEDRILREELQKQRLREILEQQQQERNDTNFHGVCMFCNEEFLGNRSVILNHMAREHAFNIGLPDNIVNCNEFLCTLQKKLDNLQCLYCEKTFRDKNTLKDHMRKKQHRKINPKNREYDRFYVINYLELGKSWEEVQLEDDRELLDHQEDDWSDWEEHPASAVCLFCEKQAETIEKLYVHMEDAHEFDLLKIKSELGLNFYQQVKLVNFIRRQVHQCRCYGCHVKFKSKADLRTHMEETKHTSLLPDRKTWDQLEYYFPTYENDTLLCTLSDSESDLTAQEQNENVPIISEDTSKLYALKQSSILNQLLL
ZNF217, sequence (O75362 whole entry, looked up): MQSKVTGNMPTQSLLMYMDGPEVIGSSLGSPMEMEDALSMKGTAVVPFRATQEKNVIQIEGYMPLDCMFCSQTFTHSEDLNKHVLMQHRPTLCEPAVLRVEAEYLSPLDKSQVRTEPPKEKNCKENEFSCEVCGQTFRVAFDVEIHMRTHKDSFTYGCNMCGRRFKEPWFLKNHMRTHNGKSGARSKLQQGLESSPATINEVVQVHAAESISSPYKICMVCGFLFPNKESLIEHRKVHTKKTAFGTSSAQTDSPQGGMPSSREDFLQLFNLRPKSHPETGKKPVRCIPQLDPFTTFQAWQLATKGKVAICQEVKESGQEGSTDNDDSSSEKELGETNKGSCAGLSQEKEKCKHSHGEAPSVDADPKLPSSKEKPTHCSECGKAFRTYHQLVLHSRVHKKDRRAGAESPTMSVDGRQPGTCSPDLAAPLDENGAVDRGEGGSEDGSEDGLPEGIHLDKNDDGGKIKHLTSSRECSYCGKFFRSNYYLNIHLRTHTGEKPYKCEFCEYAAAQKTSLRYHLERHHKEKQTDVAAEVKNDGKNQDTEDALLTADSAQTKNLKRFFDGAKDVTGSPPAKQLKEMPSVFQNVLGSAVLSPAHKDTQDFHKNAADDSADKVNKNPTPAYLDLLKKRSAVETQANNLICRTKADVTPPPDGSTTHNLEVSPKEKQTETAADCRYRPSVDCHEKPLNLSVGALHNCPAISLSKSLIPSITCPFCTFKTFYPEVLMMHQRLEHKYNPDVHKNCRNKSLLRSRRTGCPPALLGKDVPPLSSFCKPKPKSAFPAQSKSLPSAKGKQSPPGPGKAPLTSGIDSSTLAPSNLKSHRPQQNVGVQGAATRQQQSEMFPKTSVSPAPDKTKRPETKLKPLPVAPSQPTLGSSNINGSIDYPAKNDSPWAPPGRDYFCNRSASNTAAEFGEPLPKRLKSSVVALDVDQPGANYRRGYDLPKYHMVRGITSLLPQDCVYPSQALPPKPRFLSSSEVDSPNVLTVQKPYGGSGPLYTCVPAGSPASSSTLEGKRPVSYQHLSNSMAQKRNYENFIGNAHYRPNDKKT
ZRANB2, sequence (O95218 whole entry, looked up): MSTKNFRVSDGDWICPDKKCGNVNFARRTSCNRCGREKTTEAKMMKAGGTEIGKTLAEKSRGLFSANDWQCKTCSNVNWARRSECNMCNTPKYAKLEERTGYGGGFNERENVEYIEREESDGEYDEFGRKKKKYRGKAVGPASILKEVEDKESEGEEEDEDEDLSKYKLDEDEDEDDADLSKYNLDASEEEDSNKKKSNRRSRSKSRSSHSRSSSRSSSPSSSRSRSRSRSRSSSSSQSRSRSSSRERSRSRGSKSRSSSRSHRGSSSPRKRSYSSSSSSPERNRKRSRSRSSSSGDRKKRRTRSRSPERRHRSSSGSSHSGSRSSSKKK
ZNF239, sequence (Q16600 whole entry, looked up): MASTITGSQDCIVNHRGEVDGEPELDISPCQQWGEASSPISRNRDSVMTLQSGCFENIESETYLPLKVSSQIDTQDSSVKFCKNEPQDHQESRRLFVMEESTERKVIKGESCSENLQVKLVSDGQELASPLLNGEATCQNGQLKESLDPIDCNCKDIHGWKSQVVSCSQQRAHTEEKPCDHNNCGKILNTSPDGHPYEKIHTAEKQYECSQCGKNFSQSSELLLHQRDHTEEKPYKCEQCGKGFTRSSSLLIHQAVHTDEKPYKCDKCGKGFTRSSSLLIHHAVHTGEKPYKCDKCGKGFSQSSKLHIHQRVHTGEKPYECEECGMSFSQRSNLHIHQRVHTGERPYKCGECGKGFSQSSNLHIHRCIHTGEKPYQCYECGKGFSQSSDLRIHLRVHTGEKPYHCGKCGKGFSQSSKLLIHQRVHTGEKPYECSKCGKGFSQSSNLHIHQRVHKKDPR
ZNF622, sequence (Q969S3 whole entry, looked up): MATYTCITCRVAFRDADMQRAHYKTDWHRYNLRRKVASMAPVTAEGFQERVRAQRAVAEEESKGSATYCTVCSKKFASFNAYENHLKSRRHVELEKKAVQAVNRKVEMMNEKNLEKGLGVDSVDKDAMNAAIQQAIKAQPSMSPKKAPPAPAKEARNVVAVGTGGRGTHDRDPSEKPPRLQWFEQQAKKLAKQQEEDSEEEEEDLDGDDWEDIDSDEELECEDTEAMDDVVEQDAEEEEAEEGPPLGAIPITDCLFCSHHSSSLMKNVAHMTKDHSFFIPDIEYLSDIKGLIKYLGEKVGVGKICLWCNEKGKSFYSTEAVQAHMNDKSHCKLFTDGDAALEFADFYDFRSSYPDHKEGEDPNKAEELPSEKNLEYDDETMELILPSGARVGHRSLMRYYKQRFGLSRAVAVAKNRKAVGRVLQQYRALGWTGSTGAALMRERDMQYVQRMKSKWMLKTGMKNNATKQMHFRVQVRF
ZNF511 isoform 1, sequence (Q8NB15 whole entry, looked up, canonical isoform): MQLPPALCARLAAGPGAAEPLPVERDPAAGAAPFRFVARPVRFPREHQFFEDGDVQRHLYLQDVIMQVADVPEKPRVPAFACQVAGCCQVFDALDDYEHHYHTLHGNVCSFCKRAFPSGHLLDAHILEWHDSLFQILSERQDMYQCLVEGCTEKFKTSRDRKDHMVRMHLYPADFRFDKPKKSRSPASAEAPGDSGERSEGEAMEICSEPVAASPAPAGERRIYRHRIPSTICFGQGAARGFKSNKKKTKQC
ZNF579, sequence (Q8NAF0 whole entry, looked up): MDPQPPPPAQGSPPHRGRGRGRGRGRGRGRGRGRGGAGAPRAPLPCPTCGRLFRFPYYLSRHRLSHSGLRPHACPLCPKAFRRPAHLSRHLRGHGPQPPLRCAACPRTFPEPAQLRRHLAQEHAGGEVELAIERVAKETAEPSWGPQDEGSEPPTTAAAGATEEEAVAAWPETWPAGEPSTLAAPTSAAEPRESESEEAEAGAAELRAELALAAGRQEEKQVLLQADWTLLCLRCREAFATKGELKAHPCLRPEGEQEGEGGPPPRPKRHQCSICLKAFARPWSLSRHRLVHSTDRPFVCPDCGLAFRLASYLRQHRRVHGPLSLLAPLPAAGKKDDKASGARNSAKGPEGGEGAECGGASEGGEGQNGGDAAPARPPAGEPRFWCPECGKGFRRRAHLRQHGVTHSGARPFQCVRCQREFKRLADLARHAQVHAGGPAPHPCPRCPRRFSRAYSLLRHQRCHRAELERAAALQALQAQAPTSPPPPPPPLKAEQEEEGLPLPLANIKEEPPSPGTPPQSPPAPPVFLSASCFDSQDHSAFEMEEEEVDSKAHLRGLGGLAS
ZNF512, sequence (Q96ME7 whole entry, looked up): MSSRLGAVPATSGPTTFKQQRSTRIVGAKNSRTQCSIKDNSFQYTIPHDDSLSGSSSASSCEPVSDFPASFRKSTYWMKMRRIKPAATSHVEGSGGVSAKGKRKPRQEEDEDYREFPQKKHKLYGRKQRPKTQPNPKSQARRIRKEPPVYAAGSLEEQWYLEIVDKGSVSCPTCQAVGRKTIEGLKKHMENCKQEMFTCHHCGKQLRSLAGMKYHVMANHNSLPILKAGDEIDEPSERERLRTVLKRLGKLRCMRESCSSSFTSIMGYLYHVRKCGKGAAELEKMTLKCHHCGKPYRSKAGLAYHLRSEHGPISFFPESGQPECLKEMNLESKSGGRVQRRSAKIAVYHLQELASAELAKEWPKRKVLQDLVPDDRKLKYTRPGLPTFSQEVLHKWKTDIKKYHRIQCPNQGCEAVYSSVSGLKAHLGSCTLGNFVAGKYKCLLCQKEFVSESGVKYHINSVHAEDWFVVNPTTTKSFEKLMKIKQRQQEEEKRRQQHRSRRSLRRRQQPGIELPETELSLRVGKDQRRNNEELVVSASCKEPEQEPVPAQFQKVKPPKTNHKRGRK
ZNF580, sequence (Q9UK33 whole entry, looked up): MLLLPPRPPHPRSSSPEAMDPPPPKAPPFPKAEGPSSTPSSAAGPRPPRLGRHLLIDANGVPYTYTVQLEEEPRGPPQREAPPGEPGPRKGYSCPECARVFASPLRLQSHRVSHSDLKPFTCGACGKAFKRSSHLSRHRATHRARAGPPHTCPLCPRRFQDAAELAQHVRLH

CC(C)(O)CC(=O)NCCn1ccc2ncnc(Nc3ccc(Oc4cccc(C(F)(F)F)c4)c(Cl)c3)c21
inactive: [1] -0.122 | [2] 0.086 | [3] -0.002 | [4] 0.1 | [5] -0.018 | [6] -0.018 | [7] 0.101 | [8] -0.078 | [9] -0.012

CC[C@H](C)n1cc(C)c2c(C(=O)NCc3c(C)cc(C)[nH]c3=O)cc(-c3ccc(N4CCNCC4)nc3)cc21
inactive: [1] 0.045 | [2] -0.096 | [3] 0.02 | [4] -0.058 | [5] -0.002 | [6] 0.167 | [7] 0.076 | [8] -0.012 | [9] 0

COc1cc(C(=O)O)ccc1NC(=O)[C@@H]1N[C@@H](CC(C)(C)C)[C@](C#N)(c2ccc(Cl)cc2F)[C@H]1c1cccc(Cl)c1F [idasanutlin]
inactive: [1] -0.027 | [2] -0.031 | [3] -0.003 | [4] 0.128 | [5] 0.3 | [6] -0.116 | [7] 0.021 | [8] -0.031 | [9] 0.024

CC1=C(C(=O)Nc2cc3cn[nH]c3cc2F)C(c2ccc(C(F)(F)F)cc2)CC(=O)N1 (centres undefined)
inactive: [1] -0.033 | [2] 0.283 | [3] -0.009 | [4] -0.006 | [5] -0.261 | [6] -0.003 | [7] -0.117 | [8] -0.083 | [9] 0.025

CN1CC[C@H](c2c(O)cc(O)c3c(=O)cc(-c4ccccc4Cl)oc23)[C@H](O)C1 [alvocidib]
inactive: [1] -0.164 | [2] 0.226 | [3] 0.169 | [4] -0.143 | [5] -0.002 | [6] -0.034 | [7] 0.077 | [8] 0.085 | [9] 0.068

C[C@@H]1COCCN1c1cc(C2(S(C)(=O)=O)CC2)nc(-c2cccc3[nH]ccc23)n1
inactive: [1] -0.099 | [2] -0.065 | [3] -0.566 | [4] 0.105 | [5] 0.007 | [6] -0.114 | [7] -0.064 | [8] 0.067 | [9] 0.001

CC(=O)c1cnc2ccc(-c3cc(Cl)c(O)c(Cl)c3)nc2c1N[C@H]1CC[C@H](CN(C)C)CC1
inactive: [1] -0.125 | [2] -0.439 | [3] -0.017 | [4] -0.005 | [5] -0.15 | [6] -0.187 | [7] -0.071 | [8] 0.096 | [9] 0.017

CO[C@H]1C[C@@H]2CC[C@@H](C)[C@@](O)(O2)C(=O)C(=O)N2CCCC[C@H]2C(=O)O[C@H]([C@H](C)C[C@@H]2CC[C@H](n3cnnn3)[C@H](OC)C2)CC(=O)[C@H](C)/C=C(\C)[C@@H](O)[C@@H](OC)C(=O)[C@H](C)C[C@H](C)/C=C/C=C/C=C/1C [zotarolimus]
inactive: [1] -0.007 | [2] -0.483 | [3] -0.084 | [4] 0.066 | [5] -0.024 | [6] 0.099 | [7] -0.008 | [8] -0.017 | [9] -0.011

Cc1cn(-c2cc(NC(=O)c3ccc(C)c(Nc4nccc(-c5cccnc5)n4)c3)cc(C(F)(F)F)c2)cn1 [nilotinib]
inactive: [1] -0.082 | [2] -0.022 | [3] -0.207 | [4] -0.17 | [5] -0.031 | [6] 0.105 | [7] 0.03 | [8] 0.046 | [9] 0.052

Fc1ccc(Cl)cc1-c1nc(Nc2ccncc2)c2nccnc2n1
inactive: [1] 0.168 | [2] -0.333 | [4] -0.03 | [5] 0.086 | [6] -0.002 | [7] -0.302 | [8] 0.038 | [9] 0.041
active: [3] -0.765

FC(F)(F)c1ccc(/C=C/c2nc(COc3ccc(CCCCn4ccnn4)cc3)co2)cc1 [mubritinib]
inactive: [1] 0.08 | [2] -0.483 | [3] 0.192 | [4] -0.06 | [5] -0.122 | [6] 0.031 | [7] 0.019 | [8] 0.004 | [9] -0.02

COc1cc2ncnc(Nc3ccc(F)c(Cl)c3)c2cc1OCCCN1CCOCC1 [gefitinib]
inactive: [1] 0.001 | [2] -0.267 | [3] -0.053 | [4] -0.192 | [5] -0.02 | [6] 0.111 | [7] -0.069 | [8] 0 | [9] 0.034

O=C1NC(=NCc2cccs2)S/C1=C\c1ccc2ncccc2c1
inactive: [1] 0.007 | [2] 0.117 | [3] 0.019 | [4] 0.087 | [5] 0.102 | [6] -0.051 | [7] -0.025 | [8] 0.07 | [9] -0.059

O=C1c2ccccc2-c2n[nH]c3cccc1c23
inactive: [1] 0.03 | [2] 0.004 | [3] 0.065 | [4] 0.041 | [5] 0.161 | [6] 0.279 | [7] 0.002 | [8] 0.042 | [9] -0.059

Cc1ncc(-c2ccnc(Nc3ccc(S(C)(=O)=O)cc3)n2)n1C(C)C
inactive: [1] -0.046 | [2] 0.275 | [3] 0.017 | [4] 0.015 | [5] -0.072 | [6] -0.054 | [7] -0.102 | [8] 0.013 | [9] -0.027

CCCc1cc(C)[nH]c(=O)c1CNC(=O)c1cc(-c2ccnc(N3CCN(C)CC3)c2)cc2c1cnn2C(C)C
active: [2] -0.662
inactive: [1] 0.003 | [3] 0.154 | [4] 0.08 | [5] 0.363 | [6] 0.058 | [7] -0.003 | [8] -0.01 | [9] 0.028

CC[C@H](C)[C@H](NC(=O)[C@H]([C@@H](C)CC)N(C)C(C)=O)C(=O)N[C@H](C(=O)N[C@@H](CC(C)C)C(=O)[C@@]1(C)CO1)[C@@H](C)O [epoxomicin]
inactive: [1] 0.075 | [2] -0.051 | [3] -0.06 | [4] -0.045 | [5] 0.085 | [6] -0.024 | [7] -0.271 | [8] 0.056 | [9] -0.016

NC(=O)c1cnc(N[C@@H]2CCCC[C@@H]2N)nc1Nc1cccc(-n2nccn2)c1
inactive: [1] -0.053 | [2] -0.092 | [3] 0.067 | [4] -0.066 | [5] -0.005 | [6] 0.067 | [7] 0.015 | [8] -0.002 | [9] 0.002

Cn1cc(-c2ccc3c(c2)CCN3C(=O)Cc2cccc(C(F)(F)F)c2)c2c(N)ncnc21
inactive: [1] 0.142 | [2] 0.306 | [3] -0.163 | [4] 0.01 | [6] 0.059 | [7] -0.041 | [8] 0.067 | [9] -0.013
active: [5] -0.86

O=C1NC(=O)C(c2cnc3ccccn23)=C1c1cn2c3c(cc(F)cc13)CN(C(=O)N1CCCCC1)CC2
active: [7] -0.571
inactive: [1] -0.102 | [2] 0.082 | [3] 0.124 | [4] -0.095 | [5] -0.023 | [6] 0.038 | [8] 0.043 | [9] 0.12

COc1cc(Nc2ncc3c(n2)-c2ccc(Cl)cc2C(c2c(F)cccc2OC)=NC3)ccc1C(=O)O [alisertib]
inactive: [1] -0.092 | [2] -0.004 | [3] 0.028 | [4] 1.14 | [5] -0.286 | [6] -0.082 | [7] -0.021 | [8] -0.028 | [9] -0.058

Cc1cc(Nc2cc(N3CCN(C)CC3)nc(Sc3ccc(NC(=O)C4CC4)cc3)n2)n[nH]1 [tozasertib]
inactive: [1] -0.07 | [2] -0.116 | [3] 0.202 | [4] 0.049 | [6] 0.041 | [10] -0.138 | [7] 0.078 | [8] -0.064 | [9] -0.029

CCCCN(Cc1ccc(C(=O)NO)cc1)C(=O)Nc1ccccc1 [Nexturastat A]
inactive: [1] 0.006 | [2] 0.441 | [3] 0.276 | [4] -0.074 | [5] -0.038 | [6] 0.004 | [8] -0.086 | [9] -0.057
active: [7] 0.475

NC1(c2ccc(-c3nc4ccn5c(=O)[nH]nc5c4cc3-c3ccccc3)cc2)CCC1
inactive: [1] -0.045 | [2] -0.253 | [3] 0.107 | [4] -0.039 | [5] 0.151 | [6] -0.061 | [7] 0.018 | [8] -0.019 | [9] 0.046

C/C(=N\NC(=O)c1cccc(S(=O)(=O)N2CCOCC2)c1)c1cc(Cl)ccc1O
active: [4] -0.402
inactive: [1] 0.074 | [2] 0.019 | [3] -0.031 | [5] -0.085 | [6] 0.147 | [7] -0.048 | [8] 0.015 | [9] -0.067

COc1cccc2cc(-c3nc([C@H]4CC[C@H](C(=O)O)CC4)n4ncnc(N)c34)[nH]c12
inactive: [1] 0.043 | [2] 0.548 | [3] -0.24 | [4] 0.099 | [5] -0.041 | [6] -0.078 | [7] -0.028 | [8] 0.01 | [9] -0.01
